p53 reactivator – restores transcriptional activity of mutant p53 | H1299 p53-A138V BP100-luciferase reporter, luminescence, 24 h | 320,000 tested, 0.063% active | Potency, µM (highest dose often 92.2 µM), actives largely listed as activators; also: nearly all actives have a fitted effect of over 45% in size
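H1299 (p53-null), stable ts p53-A138V + BP100-Luc; 1000 cells/well, Opti-MEM/10% FBS; cpd 4 pt, 1:5; 24 h, 37 deg C, 5% CO2; detection reagent 10 min RT; luminescence.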
S-ASM inh – inhibitors of human secretory acid sphingomyelinase; P17405; placental ASM, HMU-PC fluorogenic substrate, 60 min; Potency, µM (highest dose often 57.5 µM), hits mostly inhibitors; 340,000 tested, 0.006% active; AID 504937
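HMU-PC0 cleavage (9 uM final) by human placental ASM, 60 min at 37 °C following 10 min compound exposure at RT; stopped at pH 10, fluorescence Ex 386/Em 447 nm.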
PINK1 expr mod – modulators of PINK1 expression; PINK1 immunofluorescence, high-content cytometry, 24 h; Potency, µM (highest dose often 76.6 µM), most hits filed as activators; 410,000 tested, 0.2% active; AID 624263; active = well fitted activation curve with a large enough effect; inconclusive = small, poorly fitted or top-dose-only effect; cell line not stated here; also: nearly all actives have a fitted effect of over 65% in size
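Readout is PINK1 immunofluorescence, quantified alongside mitochondrial, cell and nuclear markers by laser-scanning microplate cytometry. Cells from a stable line were exposed to compound titrations (5 concentrations) for 24 hours, with CCCP controls.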
CCT modulator – cytosolic chaperonin activity modulation; purified chaperonin ATPase assay, HTRF ADP detection, 30 min; 360,000 tested, 0.3% active; AID 651819; activity change, % (test concentration not listed), hits read low; in the data active = activity change below about -30%
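TRiC at 40 or 20 nM final (batch-dependent) in 30 mM Tris pH 7.4, 100 mM KCl, 5 mM MgCl2, 1 mM DTT, with compound at single 76 uM and 10 uM ATP, 30 min at 37 deg C. ADP detected by HTRF Transcreener, 665/615 ratio.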
MmCpn inh – inhibitors of Methanococcus maripaludis chaperonin TRiC (MmCpn). purified Mm-Cpn ATPase, ADP Transcreener TR-FRET. Potency, µM (top dose mostly 76.9 µM), usual class: inhibitors. 330,000 tested, 0.031% active. AID 504842; also: nearly all actives have a fitted effect of over 80% in size
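Purified archaeal Mm-CPN (25nM final) preincubated 10 min at 37degC with compound, then 10uM ATP for 30 min at 37degC; ADP measured by HTRF Transcreener TR-FRET; buffer 30 mM TRIS pH 7.4, 100mM KCl, 5mM MgCl2, 1mM DTT.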
ALOX12 inh – inhibitors of human 12S-lipoxygenase ALOX12 | 580,000 tested, 1.1% active | AID 1671190 | purified 12hLO, xylenol orange hydroperoxide absorbance | Potency, µM (doses to about 108 µM), actives largely listed as inhibitors | P18054
Target sequence (P18054 whole entry, looked up): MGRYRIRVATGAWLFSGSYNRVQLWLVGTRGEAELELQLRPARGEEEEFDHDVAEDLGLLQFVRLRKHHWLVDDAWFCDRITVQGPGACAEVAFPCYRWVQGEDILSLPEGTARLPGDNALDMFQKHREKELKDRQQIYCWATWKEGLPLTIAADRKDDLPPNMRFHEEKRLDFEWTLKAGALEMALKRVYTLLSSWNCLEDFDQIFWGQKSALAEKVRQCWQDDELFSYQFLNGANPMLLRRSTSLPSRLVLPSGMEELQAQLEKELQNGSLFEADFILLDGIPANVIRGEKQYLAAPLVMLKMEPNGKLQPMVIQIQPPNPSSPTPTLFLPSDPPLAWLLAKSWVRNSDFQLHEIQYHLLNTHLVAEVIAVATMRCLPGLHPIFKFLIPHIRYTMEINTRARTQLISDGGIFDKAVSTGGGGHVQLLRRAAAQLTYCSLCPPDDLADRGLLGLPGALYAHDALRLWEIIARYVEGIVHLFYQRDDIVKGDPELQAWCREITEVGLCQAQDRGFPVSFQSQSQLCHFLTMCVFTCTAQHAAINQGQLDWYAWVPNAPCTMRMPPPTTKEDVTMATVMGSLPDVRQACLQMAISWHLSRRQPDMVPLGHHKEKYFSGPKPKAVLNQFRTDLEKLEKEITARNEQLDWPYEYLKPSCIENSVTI
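Purified human 12hLO (150 nM final) in 25 mM Hepes, 0.01% Triton X-100, pH 7.0 was preincubated 15 min at room temperature with compound. Then 40 uM arachidonic acid was added, 30 min. Hydroperoxide was read by Fe-XO absorbance ratio 573/405 nm.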
A number is an active result. Shown are actives, neighbours in structure and some others; about 1.4% of the full set was active somewhere. Unless noted, calls follow the shape of the dose curve; as a rule, active = well fitted curve in the direction sought with a large enough effect; inconclusive = small, poorly fitted or top-dose-only effect, or another doubt; inactive = no such curve, though single readings can be large; an effect the other way counts as inactive or inconclusive.

Screening NC(=S)N/N=C1\c2ccccc2-c2c(C(=O)O)cccc21 returned p53 reactivator inactive, S-ASM inh inactive, PINK1 expr mod inactive, CCT modulator inactive, MmCpn inh inactive and ALOX12 inh 32µM.
`O=C(NC(=S)Nc1ccc(CN2CCCCC2)cc1)c1cccc(OCc2ccccc2)c1` gave p53 reactivator inactive, S-ASM inh inactive, PINK1 expr mod inactive, CCT modulator inactive, MmCpn inh inactive and ALOX12 inh 32µM.
`O=S(CCN1CCC(n2cccc2)CC1)c1ccccc1` (centres undefined) gave ALOX12 inh inactive.
For Cn1cc(-c2ccncc2)cc1C(=O)N1CCN(c2ccccc2Cl)CC1 the results were ALOX12 inh inactive.
For Cc1ccccc1S(=O)(=O)N1[C@@H](c2ccc(Br)cc2)C(C(=O)O)=CC[C@H]1c1ccc(Cl)cc1 the results were p53 reactivator inactive, S-ASM inh inactive, PINK1 expr mod inactive, CCT modulator inactive, MmCpn inh inactive and ALOX12 inh inconclusive.
For c1ccc(-c2cn([C@H]3CO[C@H]4[C@@H]3OC[C@@H]4NCC3CCCCC3)nn2)nc1 the results were ALOX12 inh inactive.
`O=S(CC(O)c1ccccc1)c1ccccc1` (centres undefined) gave PINK1 expr mod inactive, CCT modulator inactive and ALOX12 inh 28µM.
`Cn1c(=O)cc(C(=O)NC2CCCc3c2[nH]c2ccccc32)c2ccccc21` (centres undefined) gave ALOX12 inh 40µM.
`O=C(NC1CCCc2c1[nH]c1ccccc21)c1ccncc1` (centres undefined) gave ALOX12 inh inactive.
For Cc1ccc(N2C(N)=C(C#N)C3(C(=O)Nc4ccc(C)cc43)C3=C2CC(C)(C)CC3=O)cc1 (centres undefined) the results were ALOX12 inh inactive.
For O=C1C=C(c2c(O)ccc3ccccc23)c2ccccc2C1=O the results were S-ASM inh inactive, PINK1 expr mod inactive, CCT modulator inactive and ALOX12 inh 44.7µM.
For O=C(CSc1nc(-c2ccccc2)cc(=O)[nH]1)Nc1oncc1-c1ccccc1 the results were ALOX12 inh inactive.
COc1cc(NC(=S)Nc2ncccc2C)cc(OC)c1OC was read as p53 reactivator inactive, S-ASM inh inactive, PINK1 expr mod inactive, CCT modulator inactive, MmCpn inh inactive and ALOX12 inh 16µM.
`CN(C)/C=C/C(=O)c1ccc(Oc2ccccc2)cc1` gave p53 reactivator inactive, S-ASM inh inactive, PINK1 expr mod inactive, CCT modulator inactive, MmCpn inh inactive and ALOX12 inh 5µM.
`COc1cccc(C(=O)/C(C#N)=C\c2ccc(F)c(Br)c2)c1` gave ALOX12 inh 18µM.
`C/C(=C1/SC(=S)N(CCC(=O)O)C1=O)c1ccc(O)cc1` gave p53 reactivator inactive, S-ASM inh inactive, PINK1 expr mod inactive, CCT modulator -38.4, MmCpn inh inactive and ALOX12 inh 39.8µM.
`Cc1c(CCC(=O)NCc2nc(-c3ccccc3)no2)c(=O)oc2cc(O)ccc12` gave ALOX12 inh inactive.
CCn1c(C)c(C)c2cc(C(=O)NCCN3CCOCC3)ccc21 was read as p53 reactivator inactive, S-ASM inh inactive, PINK1 expr mod inactive, CCT modulator -40, MmCpn inh inactive and ALOX12 inh inactive.
`Cc1ccc(Cn2c(C3CCN(C(=O)c4cccc(F)c4)CC3)n[nH]c2=O)cc1` gave ALOX12 inh 45µM.
Screening Cc1ccc(NC2=C(Cl)C(=O)c3ccccc3C2=O)cc1 returned p53 reactivator 5µM, S-ASM inh inactive, PINK1 expr mod inactive, CCT modulator inactive, MmCpn inh inactive and ALOX12 inh inactive.
For CCCCNC(=S)NC(=O)c1ccccc1Br the results were p53 reactivator inactive, S-ASM inh inactive, PINK1 expr mod inactive, CCT modulator inactive, MmCpn inh inactive and ALOX12 inh inactive.
For N#CC(C#N)=C1SC(=Nc2ccccc2)C(=Nc2ccccc2)N1c1ccccc1 the results were S-ASM inh inactive, PINK1 expr mod 32µM, CCT modulator inactive and ALOX12 inh inactive.
C[N+](CCOCc1ccccc1)(CCOCc1ccccc1)CCOCc1ccccc1 was read as ALOX12 inh 18µM.
Screening CC(=O)N(\C=C/C=C/C=C1\Sc2ccccc2C1=O)c1ccccc1 returned p53 reactivator inactive, S-ASM inh inactive, PINK1 expr mod inconclusive, CCT modulator inactive, MmCpn inh inactive and ALOX12 inh 16µM.
For COc1cc2sc(-c3ccc(S(C)(=O)=O)cc3)c(C(=O)NCCCCO)c2cc1OC the results were p53 reactivator inactive, S-ASM inh inactive, PINK1 expr mod inactive, CCT modulator inactive, MmCpn inh inactive and ALOX12 inh inactive.
Screening CCc1ccccc1N/N=C(/c1ccccc1)c1ccc(Br)cc1 returned ALOX12 inh 7.9µM.
Screening COc1ccc(-c2csc(CCn3nc(C)c4c(C(F)(F)F)cc(=O)[nH]c43)n2)cc1 returned ALOX12 inh 18µM.
CCCNC(=O)CN(C)C(=O)c1cc2ccccc2n1C was read as ALOX12 inh inactive.
Cc1ccc(C(=O)Cn2nnc(-c3cccs3)n2)cc1 was read as p53 reactivator inconclusive, S-ASM inh inactive, PINK1 expr mod inactive, CCT modulator inactive, MmCpn inh inactive and ALOX12 inh inactive.
`CN(C)c1ccc(C(=O)N2CCC3(CC2)NC(=O)N(c2cccc(F)c2)N3)cc1` gave ALOX12 inh 5.01µM.
`CC(C)C(NC(=O)OC(C)(C)C)C(=O)NC(CCC(=O)OCc1ccccc1)C(N)=O` (centres undefined) gave p53 reactivator inactive, S-ASM inh inactive, PINK1 expr mod inactive, CCT modulator inactive, MmCpn inh inactive and ALOX12 inh inactive.
For CN1CCC(N2CCN(C3CN(Cc4cn(Cc5cccc(C(F)(F)F)c5)nn4)S(=O)(=O)C3)CC2)CC1 (centres undefined) the results were PINK1 expr mod inactive, CCT modulator inactive and ALOX12 inh 5.6µM.
Screening O=CCCc1ccccc1 returned ALOX12 inh inactive.
For CC(=O)Nc1ccc(S(=O)(=O)NNc2cccc(C)c2)cc1 the results were p53 reactivator inactive, S-ASM inh inactive, PINK1 expr mod inactive, CCT modulator inactive, MmCpn inh inactive and ALOX12 inh 2µM.

Screening data (PubChem BioAssay)
